Key:
Assay in all cases: PBM binding z-score (relative to random genomic background probes); higher = stronger binding; sequences stand for … in GC…GCGATTGACAGCGTAGAATGAAGG
[1] = test system: FXR:RXRa (NR concentration 270 nM, RXRa partner concentration 90 nM)
Summary of the method: (§1)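 Antibodies against each partner of ligand-free nuclear receptor dimers (one per run) detected binding on custom Agilent 4×180K protein-binding microarrays after 1 h incubation. The double-stranded probes had 34-nt variable regions carrying direct-repeat seeds, single-nucleotide variants, half-site ablations and random human genomic background sequences. Binding z-scores, from regression-normalized fluorescence, use the random background probes as reference.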

[2] = test system: LXRa:RXRa (NR concentration 270 nM, RXRa partner concentration 90 nM)
Summary of the method: as §1

[3] = test system: LXRa homodimer (NR concentration 270 nM)
Summary of the method: as §1

[4] = test system: LXRb:RXRa (NR concentration 270 nM, RXRa partner concentration 90 nM)
Summary of the method: as §1

[5] = test system: LXRb homodimer (NR concentration 270 nM)
Summary of the method: as §1

[6] = test system: PPARa:RXRa (NR concentration 270 nM, RXRa partner concentration 90 nM)
Summary of the method: as §1

[7] = test system: PPARg:RXRa (NR concentration 180 nM, RXRa partner concentration 90 nM)
Summary of the method: as §1

[8] = test system: PPARg:RXRa 270nM:90nM, anti-RXR (NR concentration 270 nM, RXRa partner concentration 90 nM)
Summary of the method: as §1

[9] = test system: PPARg:RXRa 30nM:10nM, anti-RXR (NR concentration 30 nM, RXRa partner concentration 10 nM)
Summary of the method: as §1

[10] = test system: PPARg:RXRa 90nM:30nM, anti-RXR (NR concentration 90 nM, RXRa partner concentration 30 nM)
Summary of the method: as §1

[11] = test system: PPARg:RXRa DBDmut IVT, anti-RXR (DBD mutation: RXRa K156A/R161A, NR concentration 270 nM, RXRa partner concentration 90 nM)
Summary of the method: as §1

[12] = test system: PPARg:RXRa IVT, anti-PPARg (NR concentration 270 nM, RXRa partner concentration 90 nM)
Summary of the method: as §1

[13] = test system: PPARg DBDmut:RXRa IVT, anti-PPARg (DBD mutation: PPARg1 K132A/R137A, NR concentration 270 nM, RXRa partner concentration 90 nM)
Summary of the method: as §1

[14] = test system: PPARg DBDmut IVT, anti-PPARg (DBD mutation: PPARg1 K132A/R137A, NR concentration 270 nM)
Summary of the method: as §1

[15] = test system: PPARg homodimer (NR concentration 180 nM)
Summary of the method: as §1

[16] = test system: PXR:RXRa (NR concentration 270 nM, RXRa partner concentration 90 nM)
Summary of the method: as §1

[17] = test system: PXR homodimer (NR concentration 270 nM)
Summary of the method: as §1

[18] = test system: RARa:RXR (NR concentration 270 nM, RXRa partner concentration 90 nM)
Summary of the method: as §1

[19] = test system: RARa homodimer (NR concentration 270 nM)
Summary of the method: as §1

[20] = test system: RARb:RXRa (NR concentration 270 nM, RXRa partner concentration 90 nM)
Summary of the method: as §1

Sequence	PBM binding z-score [1]	PBM binding z-score [2]	PBM binding z-score [3]	PBM binding z-score [4]	PBM binding z-score [5]	PBM binding z-score [6]	PBM binding z-score [7]	PBM binding z-score [8]	PBM binding z-score [9]	PBM binding z-score [10]	PBM binding z-score [11]	PBM binding z-score [12]	PBM binding z-score [13]	PBM binding z-score [14]	PBM binding z-score [15]	PBM binding z-score [16]	PBM binding z-score [17]	PBM binding z-score [18]	PBM binding z-score [19]	PBM binding z-score [20]
CGAACTAGGTCATTGACAGGACATTGAATAGTAA	3.53	3.53	1.19	2.32	0.107	4.56	7.27	6.42	4.27	5.95	8.1	8.23	1.94	1.62	1.29	2.35	0.404	2.06	0.367	3.52
TCATATAGGAAAAGGTGAAAGTCGAACGATATGA	1.2	1.15	-0.161	1.4	-0.24	2.46	1.45	3.09	4.54	4.05	1.88	1.52	1.28	0.696	0.985	0.902	-0.139	1.54	0.581	1.93
GCGACTGGGGCATCACCAGGTTACCATAACTTAA	-0.25	-0.178	-0.0644	0.637	-0.712	1.02	1.1	0.672	-0.379	0.216	3.65	3.39	-0.477	-0.785	0.0676	0.244	-0.357	0.695	-0.656	0.96
TCGACTAGGTTAGTCGGGGCATTCAGCCAACATA	-0.0811	-0.0624	-0.672	-0.0911	-0.943	0.668	0.144	1.05	1.49	1.12	2.49	2.12	-0.552	-0.496	-0.609	0.117	-0.422	0.0483	-1.11	0.662
GCTATTAGTTGAAAGGGCAACCTAATGATTCTCG	0.451	0.673	0.238	1.08	-0.393	2.38	2.46	4.31	2.24	4.3	0.686	0.831	0.904	0.354	0.978	0.94	0.54	1.56	0.795	2.02
CCTACTGGGCAATCAGGTCATTGATATCAACGTT	0.891	1	0.766	1.27	-0.496	2.26	1.34	2.44	0.371	1.25	2.45	3.55	0.181	-0.716	0.487	1.48	0.775	1.95	0.376	1.69
GGAACGAGGGCAAGTAGATAGCAGAGTTTGATGG	0.456	0.278	-0.397	-0.016	-0.00645	1.36	1.21	0.904	0.0838	0.493	3.61	2.59	-0.498	-0.505	-0.0596	0.344	0.589	0.247	-0.258	2.46
CCCACTGGGGCAGAAAGGTTACCATACCATCCGG	0.135	0.483	-0.148	0.675	-0.892	2.12	2.04	2.59	0.549	2.22	2.2	3.8	-0.946	-0.994	1.02	0.703	-0.212	1.59	-0.0999	1.86
CCTTACGGGTCACTGACAGGATATAGCATTTGGA	5.3	3.68	0.191	3.28	-0.185	5.22	4.58	4.24	1.5	2.88	3.33	3.54	1.02	0.966	2.23	3.03	0.183	3.85	1.33	3.95
TCTTATAGGTAAATGCTAGGTGAAAGTCCGATCT	1.33	1.6	0.477	1.11	0.669	1.27	0.531	2.5	3.79	3.41	3.93	2.62	1.31	1.13	1.1	0.946	0.588	1.4	1.65	0.769
CCAGACAGATGAAAGGTAACTCAGTCTGGTACGC	-0.273	0.0444	-0.381	0.156	-0.167	0.579	0.879	1.21	0.636	0.829	-0.108	-0.154	-0.0341	-0.512	0.444	0.0908	0.0132	0.186	0.861	0.167
CCTATTAGTTGACCATAAGGGCGACCGAAGCTCG	0.484	0.482	0.301	0.554	0.545	0.197	0.29	0.138	-0.288	0.134	0.603	0.201	-0.102	0.933	2.13	0.235	0.541	0.509	1.68	0.951
AGAACGAGAGCAATGAGTTGATAGCACGGGTGGC	-0.715	-0.7	-0.726	-0.759	-0.725	-0.447	0.796	-0.0173	-0.196	0.0595	0.0253	-0.231	-0.979	-0.694	-1.02	-0.378	-0.202	-0.818	-0.732	-0.525
TTACCAAGGTGAAAGGTCTTTGATGCACGCCTTG	1.27	1.01	-0.494	1.07	-0.549	3.54	5.56	6.21	4.99	6.07	2.19	4.37	0.282	0.356	1.16	1.19	-0.419	1.96	0.0646	1.96

From the supplement of paper PMC6555819
